Screen size: about 1,300 compounds; about 460 (35%) were called active. Not shown: some 39% with an inconclusive outcome. Calls follow the shape of the dose curve; as a rule, active = well fitted inhibition curve with a large enough effect; inconclusive = small, poorly fitted or top-dose-only effect; inactive = flat fitted curve, though single readings scatter. Some of the results follow.
Biological target: Protein phosphatase EYA2 (Homo sapiens) (UniProt O00167)
Test: qHTS for Inhibitors of the Phosphatase Activity of Eya2: Confirmatory Assay for Cherry-picked Compounds; also: nearly all actives have a fitted effect of over 65% in size
Conditions: purified EYA2 phosphatase activity, qHTS confirmation; series mostly up to 46.1 µM
In short: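 Eya2 (0.2 uM working solution) preincubated 10 min at room temperature with compound in pH 7.5 HEPES buffer with MgCl2, BSA, DTT. OMFP added (50 uM working solution), 10 min more; fluorescence 485/525 nm, normalized to EGTA and DMSO.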
Potency is read from the fitted curve at half-maximal effect.

Sequence of Protein phosphatase EYA2 (Homo sapiens) (O00167 whole entry, looked up): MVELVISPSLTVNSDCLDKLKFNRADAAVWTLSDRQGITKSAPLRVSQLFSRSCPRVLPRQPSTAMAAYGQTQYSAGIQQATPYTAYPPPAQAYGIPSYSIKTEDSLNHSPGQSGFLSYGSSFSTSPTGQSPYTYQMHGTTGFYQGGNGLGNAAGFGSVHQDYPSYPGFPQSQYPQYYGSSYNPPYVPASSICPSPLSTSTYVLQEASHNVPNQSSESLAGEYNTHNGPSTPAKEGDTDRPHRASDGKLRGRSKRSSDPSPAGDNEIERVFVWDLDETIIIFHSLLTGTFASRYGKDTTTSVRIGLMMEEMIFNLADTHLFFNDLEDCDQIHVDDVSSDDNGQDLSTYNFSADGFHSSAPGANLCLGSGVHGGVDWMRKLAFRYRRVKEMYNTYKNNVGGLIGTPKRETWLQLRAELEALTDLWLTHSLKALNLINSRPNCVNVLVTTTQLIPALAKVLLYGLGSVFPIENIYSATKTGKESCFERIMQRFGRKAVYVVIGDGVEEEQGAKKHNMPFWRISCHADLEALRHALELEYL

Potency, inactive:
O=C(C1=C[C@H](c2ccccc2)C[C@H](OCc2ccc(CO)cc2)O1)N1CCN(Cc2ccccc2)CC1
N#C/C(=C\c1ccc(OC(=O)c2ccc(Cl)s2)cc1)c1nc2ccccc2[nH]1
COc1cc(NC(=O)c2ccc(S(=O)(=O)N(C)c3ccccc3)cc2)cc(OC)c1
CS(=O)(=O)c1ccc(-c2nnc(NC(=O)C3=COCCO3)o2)cc1
CCN(CC)CCNC(=O)c1ccc(N)cc1
Cc1nn(C)c(Cl)c1CN1CCCC(CO)(Cc2cccc(Cl)c2)C1 (stereo not drawn)
COc1ccccc1OCc1ccc(C(=O)Nc2cc(OC)c(OC)c(OC)c2)o1
O=C(SCc1c(O)c2ccccc2oc1=O)c1ccccc1
Cc1cccc(-n2c(O)c(C=Nc3ccccc3)c3ccccc3c2=O)n1
Cc1cc(C)n2nc(C(=O)NC3CCCc4ccccc43)nc2n1 (stereo not drawn)
Cc1ccc(C2CC(c3ccc(Br)cc3)=NN2C(=O)CSC2=NN3CCCC(=O)N=C3S2)cc1 (stereo not drawn)
COc1ccc(F)cc1-c1cc(NC=O)c2ncc(-c3cccc(C(F)(F)F)c3)n2c1
O=c1[nH]c(=O)n(C2C[C@H](O)[C@@H](CO)O2)cc1C(F)(F)F (stereo partly drawn)
Cc1cccc(S(=O)(=O)C(C#N)c2nc3ccccc3nc2N2CCOCC2)c1 (stereo not drawn)
O=C1N=c2ccccc2=C1c1sc(Nc2cccc(O)c2)nc1O
O=C(Nc1cc(S(=O)(=O)N2CCOCC2)ccc1Cl)c1cc(=O)c2ccccc2o1
O=C(Cc1cccs1)Nc1ccc2c(c1)C(=O)OC2
Cc1cc(C(=O)COC(=O)c2cccnc2Cl)c(C)n1-c1c(C)n(C)n(-c2ccccc2)c1=O
CC1CN(C(=O)c2cc(S(=O)(=O)N(C)c3ccc(F)cc3)ccc2Cl)CC(C)O1 (stereo not drawn)
COc1cc([C@H]2Oc3cc([C@H]4Oc5cc(O)cc(O)c5C(=O)[C@@H]4O)ccc3O[C@@H]2CO)ccc1O
COc1cc(N)c(Cl)cc1C(=O)N[C@H]1CCN(CCCOc2ccc(F)cc2)C[C@H]1OC
CCOc1ccc(S(=O)(=O)NCc2ccc(C)cc2)c2cccnc12
CC1CS(=O)(=O)CCN1N=Cc1ccc([N+](=O)[O-])o1 (stereo not drawn)
COc1ccc(Cc2nc3c4c(ncn3n2)Oc2ccc3ccccc3c2C4c2ccc(OC)c(OC)c2)cc1 (stereo not drawn)
Cc1cc2oc(C(=O)N3CCN(Cc4ccccc4)CC3)c(C)c2cc1C
CC1Cc2ccccc2N1C(=O)C1CCCN1S(=O)(=O)c1ccc(Cl)cc1 (stereo not drawn)
Cc1cc(=O)n2nc(N3CCCC(C(=O)Nc4ccc(C)c(C)c4)C3)sc2n1 (stereo not drawn)
O=C(Nc1ccc(-c2nc3cccnc3s2)cc1)C1CCCO1 (stereo not drawn)
Cc1c(C(=O)O)cccc1-c1ccc(/C=C2\SC(=O)NC2=O)o1
Cc1nc([N+](=O)[O-])cn1CC(O)c1ccc2c(c1)OCO2 (stereo not drawn)
Cc1c(C(=O)/C=C/N(C)C)nnn1-c1ccc(Cl)cc1Cl

Potency, active:
Cc1ccc(Nc2nc(NCCO)nc3c2cnn3C)cc1Cl 7.57 µM
CN(C)c1ccc(NC(=O)CC(NCc2ccccn2)C(=O)O)cc1 (stereo not drawn) 0.849 µM
O=C1c2ccccc2C(=O)c2c(Nc3ccc(CCO)cc3)ccc(O)c21 6.01 µM
CCC(C)Nc1ccc(NC(C)CC)cc1 (stereo not drawn) 0.0953 µM
COc1cc(NS(=O)(=O)c2ccc(N/C=C\C(=O)c3ccc(OC)c(OC)c3)cc2)nc(OC)n1 9.53 µM
COc1ccccc1N1CCN(/N=C/C=C\c2ccccc2[N+](=O)[O-])CC1 15.1 µM
O=[S+]([O-])([O-])c1ccc2c(c1)cc([S+](=O)([O-])[O-])c1nn(-c3ccc(/C=C/c4ccc(-n5nc6c([S+](=O)([O-])[O-])cc7cc([S+](=O)([O-])[O-])ccc7c6n5)cc4[S+](=O)([O-])[O-])c([S+](=O)([O-])[O-])c3)nc12 6.75 µM
COc1cc(N(C)C)ccc1/C=C1\C=Cc2ccccc21 7.57 µM
CCN(CC)c1ccc(/C=C2\CCC(/C=C(\C#N)C(=O)Nc3ccccc3F)=C2N2CCOCC2)cc1 3.01 µM
O=C(O)CC(C(=O)O)N1C(=O)/C(=C/C=C/c2ccco2)SC1=S (stereo not drawn) 3.79 µM
C/C=C/c1ccc(OCCSc2nc(C)cc(=O)[nH]2)c(OC)c1 13.5 µM
Nc1c(N=Nc2ccc([N+](=O)[O-])cc2)c(S(=O)(=O)O)cc2cc(S(=O)(=O)O)c(/C=C/c3ccccc3)c(O)c12 7.57 µM
Cc1c(CCO)c(=O)n(-c2ccccc2)n1S(=O)(=O)c1c(Cl)cc(Cl)cc1Cl 3.01 µM
CC1CCC(=NNc2ccc(C(F)(F)F)cc2[N+](=O)[O-])CC1 (stereo not drawn) 7.57 µM
O=C(C1=C(O)C(=O)N(c2nc3ccc(Cl)cc3s2)C1c1ccco1)c1ccco1 (stereo not drawn) 16.9 µM
O=C(CSc1nnc2c3ccccc3c3ccccc3c2n1)Nc1ccccc1F 7.57 µM
O=S(=O)(c1cc(O)ccc1O)c1cccc2c(S(=O)(=O)c3cc(O)ccc3O)cccc12 15.1 µM
COc1ccc(C(=O)Oc2ccc(=O)n(-c3ccccc3)n2)cc1 8.49 µM
COc1cc(OC)c(OC)cc1CCC(C)NCCC(c1ccccc1)c1ccccc1 (stereo not drawn) 8.49 µM
Oc1ccccc1C=NC1CCCCC1N=Cc1ccccc1O (stereo not drawn) 19 µM
N#C/C(=C\c1ccc(OC(=O)c2ccccn2)cc1)C(N)=O 16.9 µM
O=C(Oc1ccc(C(=S)N2CCOCC2)cc1Br)c1ccccc1F 16.9 µM
CCCCC(=O)NC(c1cccc([N+](=O)[O-])c1)c1ccc2cccnc2c1O (stereo not drawn) 4.26 µM
Cc1cc(C)c(NC(=O)CSc2ccc(-c3ccccn3)nn2)c(C)c1 6.75 µM
CCOc1ccc(Nc2cc3n(c(=O)n2)CCc2cc(OC)c(OC)cc2-3)cc1 6.75 µM
COc1ccc(Nc2nnc(-c3ccc(C(N)=O)cc3)c3ccccc23)cc1 4.78 µM
Cc1ccc(C(=O)Oc2ccc(C(=S)N3CCOCC3)cc2)cc1 1.2 µM
CC(=O)Nc1ccc(OC(=O)c2cc3cc(Br)ccc3oc2=O)cc1 7.57 µM
COc1ccc(N2CCN(Cc3cc4c(cc3Br)OCCO4)CC2)cc1 15.1 µM
CC(=O)Nc1cc(=O)c2cccnc2[nH]1 15.1 µM
O=C(O)c1ccc2c(c1)C(=O)N(c1ccc(/C=C/C(=O)c3ccccc3)cc1)C2=O 19 µM
O=C(O)CCN1C(=O)/C(=C/c2ccc(-c3nc4ccccc4s3)o2)SC1=S 3.79 µM

Reference: PubChem BioAssay AID720540 (National Center for Advancing Translational Sciences (NCATS), 2013)
